Most compounds without a hit are left out; they make up all but 12% or so of the library.
SARS PLpro yeast – SARS-CoV PLP inhibition in yeast; AID 485353; S. cerevisiae expressing SARS-CoV PLpro, growth rescue; Potency, µM (highest dose often 32.9 µM), for the others: at the highest dose activity, positive = growth rescue, most hits filed as activators; 330,000 compounds, 0.19% hits; calls by dose curve; further: 0% is about no effect; nearly all actives have a fitted effect of over 55% in size
Pf growth 96h – inhibits malaria parasite growth, 96 h. P. falciparum luciferase reporter growth, 96 h. Potency, µM (series often up to 28.7 µM), for the others: top-dose activity change, negative = inhibition, most hits filed as inhibitors. 320,000 compounds, 6.9% hits. AID 504834; further: on the % scale 0 is the no-effect control and ±100 the full control effect
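96 h incubation, 37 C, 5% CO2, of luciferase-reporter P. falciparum-infected RBCs (2% hematocrit, 0.05% parasitemia final) with test compounds; endpoint luminescence.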
Pf growth 48h – P. falciparum growth inhibition at 48 hours (one generation) | Potency, µM (doses to about 28.7 µM), for inactives: top-dose activity change, negative = inhibition, hits mostly inhibitors | 310,000 compounds, 5.9% hits | AID 504832 | P. falciparum luciferase growth in erythrocytes, 48 h; further: on the % scale 0 is the no-effect control and ±100 the full control effect
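Luciferase-expressing P. falciparum in infected erythrocytes (2% hematocrit, 0.1% parasitemia final) in RPMI 1640/0.5% Albumax were exposed to compound for 48 hours at 37 C, 5% CO2; growth read as luminescence.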
Sm TGR block – blocks Schistosoma mansoni thioredoxin glutathione reductase | purified TGR, DTNB reduction, TNB absorbance 405 nm | Potency, µM (titrated, usually from 114 µM), inactives show at the top dose activity change, negative = inhibition, usual class: inhibitors | 360,000 compounds, 3% hits | AID 485364; further: on the % scale 0 is the no-effect control and ±100 the full control effect; nearly all actives have a fitted effect of over 60% in size
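First, TGR (20 nM dispensed) and NADPH were mixed with compound. Second, a 15 min room-temperature incubation followed. Third, further NADPH and then DTNB were added to start the reaction. Finally, TNB absorbance was monitored kinetically.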
* hit, by the source's call; ? = inconclusive; . = no result given. Unless noted, the call rests on the fitted dose curve; in most records, active means well fitted curve in the direction sought with a large enough effect; inconclusive means small, poorly fitted or top-dose-only effect, or another doubt; inactive means no such curve, though single readings can be large; an effect the other way counts as inactive or inconclusive. Potency means the concentration at half of the fitted maximal effect.

SMILES	SARS PLpro yeast	Pf growth 96h	Pf growth 48h	Sm TGR block
Cc1cccc2cc(CN(CCN3CCCC3)C(=O)NC3CCCCC3)c(=O)[nH]c12	-8%	?	4.7µM*	-10%
COc1ccc(C(C)(C)C)cc1NC(=O)C1CC(=O)N(C2CCCC2)C1 (stereo not drawn)	-2%	.	.	.
COc1ccc(Cn2ccnc2SCC(=O)NCc2ccccc2)cc1	.	.	.	1%
Cc1ccc(C)c(N2CCN(CCCNC(=O)c3cnn(-c4ccccc4Cl)c3C3CCN(C(=O)OC(C)(C)C)CC3)CC2)c1	.	.	.	0%
CCOC(=O)C1(CCc2ccccc2)CCN(C2CCSCC2)CC1	2%	-17%	9%	11µM*
CN(Cc1nc(-c2cccnc2)no1)S(=O)(=O)c1ccc(Br)cc1	-20%	8.3µM*	-8%	3%
O=C(Cc1ccc(-c2ccccc2)cc1)NCCS(=O)(=O)N1CCN(c2cccc(Cl)c2)CC1	.	.	.	0%
O=C(CN1CCN(Cc2ccc(Cl)cc2)CC1)N1CCc2ccccc21	-1%	?	-17%	-17%
COC(=O)c1c(NC(=O)CN2C(=O)C(=O)N(CC(C)C)C2=O)sc(C)c1C	1%	?	4%	-23%
CCOC(=O)c1c(C)n(C)c2ccc(O)c(CN3CCC(C)CC3)c12	-3%	10µM*	?	-26%
CCOC(=O)C1CCCN(c2c(NCCN(CC)c3ccccc3)c(=O)c2=O)C1 (stereo not drawn)	4%	-29%	10µM*	18%
CCc1ccc(C(=O)c2cn(CC(=O)Nc3ccc4c(c3)OCO4)c3ccc(CC)cc3c2=O)cc1	.	.	.	3%
Cc1sc2nc(SCC(=O)C(C)(C)C)n(Cc3ccco3)c(=O)c2c1C	7%	10µM*	3.7µM*	-25%
O=C(NC1CCCC1)c1ccc2nc(-c3ccco3)c(-c3ccco3)nc2c1	1%	.	?	3.2µM*
Cc1cc(C(=O)CSc2nnc(Cc3ccccc3)o2)c(C)n1Cc1ccc2c(c1)OCO2	1%	?	9.3µM*	-30%
Cc1ccccc1OCC(O)CN1CCN(CCN2C(=O)c3cccc4cccc(c34)C2=O)CC1 (stereo not drawn)	-7%	?	0%	-8%
O=C(O)[C@H]1Cc2ccccc2CN1S(=O)(=O)c1ccc(F)cc1	0%	22%	45%	3%
Cc1ccc(C2Nc3ccccc3-n3c(-c4ccccc4)c4c(=O)n(C)c(=O)n(C)c4c32)o1 (stereo not drawn)	.	.	.	-34%
Cc1cc(Cl)ccc1C1=CC(=O)C[C@H](c2ccc(F)cc2)C1	1%	?	?	7%
O=C(O)C1(S(=O)(=O)CCC(F)=C(F)F)CC1	1%	45%	24%	32µM*
CC(c1nccs1)N(C)c1nc2nonc2nc1N(C)C (stereo not drawn)	1%	13µM*	8%	?
CCc1ccc(NC(=O)C2CCC(CNS(=O)(=O)c3ccc4c(c3)C(C)(C)C(=O)N4C)CC2)cc1 (stereo not drawn)	.	.	.	-1%
CC(=O)ON1C(C)(C)Cc2noc(N)c2C1(C)C	7%	?	1%	-7%
COc1cc(OC)c(NC2(c3ccccc3)C(=O)c3ccccc3C2=O)cc1Cl	.	.	.	1%
Cc1onc(-c2ccc(Cl)cc2)c1-c1ccnn1S(=O)(=O)c1cccc(C(F)(F)F)c1	1%	3.3µM*	1.7µM*	1%
SMILES	SARS PLpro yeast	Pf growth 96h	Pf growth 48h	Sm TGR block
COc1ccccc1N1CCN(/N=C/C=C\c2ccco2)CC1	-8%	281%	198%	40µM*
COc1ccc(NC(=O)CCCC(=O)OCC(=O)c2cccc(OC)c2)cc1	.	-12%	?	2%
COc1ccc(CN2CCC(=O)N([C@H](CO)CC(C)C)CC2)cc1	10%	37%	9%	-7%
O=C(NCc1ccncc1)/C(=C/c1cccc([N+](=O)[O-])c1)NC(=O)c1ccccc1	-2%	42%	35%	11%
CCN(CC(=O)Nc1c(F)cccc1F)C(=O)c1csc2c1CCCC2	-2%	2%	2%	7%
COc1ccc(N(C(C)C(=O)NCc2ccco2)S(C)(=O)=O)cc1 (stereo not drawn)	-2%	15%	-2%	25µM*
CC(C)CNC(=O)c1ccc(Cl)c(Cl)c1	.	-22%	1%	3%
O=C(c1cc2ccccc2cc1O)N1CCN(c2ccccc2O)CC1	26%	?	?	-24%
Cc1cc(C)c(S(=O)(=O)ON2C(=O)c3ccccc3C2=O)cc1C	-6%	44%	34%	0.89µM*
O=C(NCc1ccc2c(c1)OCO2)c1nc(S(=O)(=O)Cc2ccccc2F)ncc1Cl	14%	70%	29%	25µM*

Screening results as filed in PubChem BioAssay.
